Sampled rows, rich in hits. Any-hit rate of the full collection: about 19%.
IL1B secr inh – qHTS for Inhibitors of Inflammasome Signaling: IL-1-beta AlphaLISA Primary Screen. THP-1 LPS/ATP IL-1B secretion, AlphaLISA, 16 h; active compounds read low. activity change, % at 57.5 µM. actives 4.7% (n = 360,000); in the data active means activity change below about -50%; inconclusive means mostly about -30% to -49%
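THP-1 cells pretreated 1 hr with compounds (up to 57.5 uM final), then stimulated with LPS (250 ng/mL final) plus ATP (1.25 mM final); secreted IL-1B measured by AlphaLISA after 16 hr, decreased signal indicating inhibition.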
HT1080-NT tox – qHTS for induction of synthetic lethality in tumor cells producing 2HG: qHTS for the HT-1080-NT fibrosarcoma cell line; HT-1080-NT fibrosarcoma viability, CellTiter-Glo ATP luminescence, 48 h; Potency, µM (top dose mostly 46.1 µM), for inactives: at the top dose activity, negative = less viability, usual class: cytotoxic; actives 1.6% (n = 360,000);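 further: NT is the 2HG producing partner of a matched IDH1 knockdown line; potency means the concentration at half of the fitted maximal effect; 0% = DMSO-treated cells and -100% = media-only wells without cells; nearly all actives have a fitted effect of over 55% in size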
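HT-1080-NT fibrosarcoma cells (2HG-overproducing), 750 cells/well in RPMI with 5% FBS, dosed after 2 h and incubated 48 h at 37C. CellTiter-Glo luminescence normalized to DMSO and no-cell wells; concentration-response curves fitted and classed.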
DT40 TDP1 no CPT – qHTS for Inhibitors of human tyrosyl-DNA phosphodiesterase 1 (TDP1): qHTS in cells in absence of CPT; Potency, µM (top dose mostly 46.2 µM), for inactives: at the top dose activity change, negative = growth inhibition, most hits filed as inhibitors; actives 15% (n = 420,000); DT40 Tdp1-/- hTDP1 cells, no CPT, ATP luminescence, 48 h; further: potency means the concentration at half of the fitted maximal effect; nearly all actives have a fitted effect of over 55% in size
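Compound effects on proliferation are scored in DT40 Tdp1-/-;hTDP1 cells in the absence of CPT. ATP levels (CellTiter-Glo luminescence) are recorded after a ≥48 hr, 37 °C incubation.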
TDP1 cell CPT – qHTS for Inhibitors of human tyrosyl-DNA phosphodiesterase 1 (TDP1): qHTS in cells in presence of CPT | chicken DT40 Tdp1-/-;hTDP1 cells + 20 nM CPT, ATP luminescence, 48 h | Potency, µM (series often up to 46.2 µM), inactives show at the top dose activity change, negative = growth inhibition, most hits filed as inhibitors | actives 12% (n = 420,000) | AID 686979, 2013; further: potency means the concentration at half of the fitted maximal effect; nearly all actives have a fitted effect of over 55% in size
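Chicken DT40 Tdp1-/- cells stably complemented with human TDP1 were seeded at 400 cells/well in medium containing 20 nM camptothecin, exposed to pin-transferred compounds, and grown at 37 °C for at least 48 hr. Viability was read as ATP luminescence.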
HT1080 IDH1KD tx – qHTS for induction of synthetic lethality in tumor cells producing 2HG: qHTS for the HT-1080-IDH1KD cell line | HT-1080 IDH1 knockdown viability, ATP luminescence, 48 h | Potency, µM (series often up to 46.1 µM), for inactives: at the top dose activity, negative = toxicity, most hits filed as cytotoxic | actives 2% (n = 360,000) | AID 686971, 2013;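 further: potency means the concentration at half of the fitted maximal effect; 0% = DMSO wells and -100% = cell-free medium wells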
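% activity derives from luminescence (CellTiter-Glo), normalised to DMSO and no-cell wells. HT-1080-IDH1KD cells, 750/well, had 48 h compound exposure at 37 °C.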
uPA surface inh – qHTS for Inhibitors of Cell Surface uPA Generation; AID 540303, 2011; actives 0.31% (n = 330,000); cell surface uPA generation assay, qHTS; Potency, µM (doses to about 38.3 µM), for inactives: top-dose activity change, negative = inhibition, hits mostly inhibitors; active means well fitted inhibition curve with a large enough effect; inconclusive means small, poorly fitted or top-dose-only effect; inactive means no such curve, though single readings can be large or run the other way; tested in mouse RAW 264.7 cells; further: potency means the concentration at half of the fitted maximal effect; nearly all actives have a fitted effect of over 55% in size
Starred values were filed as active, the others as inactive; ! = a repeat was not active. Unless noted, the call rests on the fitted dose curve; in most records, active means well fitted curve in the direction sought with a large enough effect; inconclusive means small, poorly fitted or top-dose-only effect, or another doubt; inactive means no such curve, though single readings can be large; an effect the other way counts as inactive or inconclusive. Unless noted, on the % scale 0 is the no-effect control and ±100 the full control effect.

Results for N#Cc1sc2nc3c(c(-c4ccco4)c2c1N)CCCC3 ?
IL1B secr inh: 37; HT1080-NT tox: -12%; DT40 TDP1 no CPT: 23µM*; TDP1 cell CPT: inconclusive; HT1080 IDH1KD tx: -10%; uPA surface inh: 9%

Results for COc1cc(-c2[nH]ncc2CN2CCSCC2)cc(OC)c1OC ?
IL1B secr inh: 102; HT1080-NT tox: -1%; DT40 TDP1 no CPT: 15µM*; TDP1 cell CPT: inconclusive; HT1080 IDH1KD tx: -6%; uPA surface inh: -1%

How did CC(C)(C)OC(=O)N1CCN(C(=O)OCC2c3ccccc3-c3ccccc32)CC1C(=O)O (configuration not stated) do in these assays?
IL1B secr inh: 0; HT1080-NT tox: -5%; DT40 TDP1 no CPT: inconclusive; TDP1 cell CPT: 23µM*; HT1080 IDH1KD tx: -1%; uPA surface inh: -4%

How did NC(Cc1ccc(Cl)cc1)c1csc(Nc2nccc(C(F)(F)F)n2)n1 (configuration not stated) do in these assays?
IL1B secr inh: -56*; HT1080-NT tox: 16µM*; DT40 TDP1 no CPT: inconclusive; TDP1 cell CPT: inconclusive; HT1080 IDH1KD tx: 23µM*

How did COc1ccccc1C(=O)Nc1ccc(C(=O)/C=C/c2cccs2)cc1 do in these assays?
IL1B secr inh: inconclusive; HT1080-NT tox: -22%; DT40 TDP1 no CPT: 18µM*; TDP1 cell CPT: inconclusive; HT1080 IDH1KD tx: -19%; uPA surface inh: -5%

What do the screens show for `O=C(Nc1ccccc1)Nc1cc(OCC(F)(F)F)cc(OCC(F)(F)F)c1`?
IL1B secr inh: -103*; HT1080-NT tox: 6.5µM*; DT40 TDP1 no CPT: 2.9µM*; TDP1 cell CPT: 4.1µM*; HT1080 IDH1KD tx: 7.3µM*; uPA surface inh: -13%

How did CCOc1ccccc1Nc1sc(C(=O)c2ccc(Cl)cc2)c(N)c1C(=O)NCCc1ccccc1 do in these assays?
DT40 TDP1 no CPT: 21µM*; TDP1 cell CPT: 4.6µM*

How did N#CC1=C(N)NC(SCC(=O)c2ccccc2)=C(C#N)C12CCCC2 do in these assays?
IL1B secr inh: -13; HT1080-NT tox: 0%; DT40 TDP1 no CPT: inconclusive; TDP1 cell CPT: inconclusive; HT1080 IDH1KD tx: -1%; uPA surface inh: -5%

Results for COc1ccc(CN2CCN(CC(O)Cn3c4ccccc4c4ccccc43)CC2)cc1 (configuration not stated) ?
IL1B secr inh: -57*; HT1080-NT tox: 18µM*; DT40 TDP1 no CPT: inconclusive; TDP1 cell CPT: inconclusive; HT1080 IDH1KD tx: inconclusive; uPA surface inh: -26%

How did CC(=O)N1CCOc2ccc(S(=O)(=O)NCCc3ccc(Cl)cc3)cc21 do in these assays?
IL1B secr inh: 33; HT1080-NT tox: 3%; DT40 TDP1 no CPT: 17%; TDP1 cell CPT: -4%; HT1080 IDH1KD tx: -10%; uPA surface inh: -2%

How did Fc1ccc2nc(Nc3nc4cc5c(cc4s3)OCO5)sc2c1 do in these assays?
IL1B secr inh: 9; HT1080-NT tox: inconclusive; DT40 TDP1 no CPT: inconclusive; TDP1 cell CPT: inconclusive; HT1080 IDH1KD tx: inconclusive; uPA surface inh: -3%

Results for Cc1ccc(N2CCN(C(=O)c3cn(C)c4ccc(S(=O)(=O)N(C)C5CCCCC5)cc4c3=O)CC2C)cc1 (configuration not stated) ?
DT40 TDP1 no CPT: -9%; TDP1 cell CPT: -2%

What do the screens show for `CC(C)Nc1nc(NCCN2CCNC2=O)c2sccc2n1`?
IL1B secr inh: 34; HT1080-NT tox: 13%; DT40 TDP1 no CPT: -1%; TDP1 cell CPT: 10%; HT1080 IDH1KD tx: 0%

What do the screens show for `CC(C)c1ccc(S(=O)(=O)c2nnn3c2nc(N2CCCC2)c2sccc23)cc1`?
DT40 TDP1 no CPT: 10%; TDP1 cell CPT: 24%

Results for Cc1nn(CC(=O)Nc2ccc(N3CCOCC3)cc2)c(C)c1[N+](=O)[O-] ?
IL1B secr inh: 22; HT1080-NT tox: -1%; DT40 TDP1 no CPT: -19%; TDP1 cell CPT: -1%; HT1080 IDH1KD tx: 1%; uPA surface inh: 3%

Results for Cc1ccc(C(C)C)cc1-n1nnc(-c2cccc(Cc3ccc4ccccc4c3)c2)c1C(C)O (configuration not stated) ?
IL1B secr inh: 5; HT1080-NT tox: -10%; DT40 TDP1 no CPT: inconclusive; TDP1 cell CPT: inconclusive; HT1080 IDH1KD tx: -16%

How did CC(C)(C)NC(=O)C(c1ccccc1)n1c(=O)c(-c2cc3ccccc3[nH]2)nc2ccccc21 (configuration not stated) do in these assays?
IL1B secr inh: 68; HT1080-NT tox: inconclusive; DT40 TDP1 no CPT: inconclusive; TDP1 cell CPT: inconclusive; HT1080 IDH1KD tx: inconclusive

How did O=C(O)COc1ccc(S(=O)(=O)N2CCCC2)cc1 do in these assays?
IL1B secr inh: 33; HT1080-NT tox: 1%; DT40 TDP1 no CPT: 26%; TDP1 cell CPT: -17%; HT1080 IDH1KD tx: 0%; uPA surface inh: 6%

Results for Cc1ccc(SC[C@H](C)CN2CC[C@H](NC(=O)OCc3ccccc3)CCC2=O)cc1 ?
IL1B secr inh: 19; HT1080-NT tox: -3%; DT40 TDP1 no CPT: 11µM*; TDP1 cell CPT: 16µM*!; HT1080 IDH1KD tx: 2%; uPA surface inh: -2%

Results for CSc1ccc(CN2CCC(CO)(Cc3ccc(Cl)cc3)CC2)cc1 ?
IL1B secr inh: -94*; HT1080-NT tox: inconclusive; DT40 TDP1 no CPT: 18µM*; TDP1 cell CPT: inconclusive; HT1080 IDH1KD tx: -23%; uPA surface inh: -1%

How did O=C(Cn1c(=O)oc2cc(S(=O)(=O)N3CCCCC3)ccc21)NCc1ccc(F)cc1 do in these assays?
DT40 TDP1 no CPT: 5.8µM*; TDP1 cell CPT: 5.2µM*

Results for CC[C@@]12C(=O)N(c3ccc(C)cc3)C(=O)N1[C@H](c1ccc(Br)cc1)[C@@H]1C(=O)N(C(C)(C)C)C(=O)[C@@H]12 ?
IL1B secr inh: inconclusive; HT1080-NT tox: -15%; DT40 TDP1 no CPT: inconclusive; TDP1 cell CPT: 7.3µM*; HT1080 IDH1KD tx: -6%; uPA surface inh: inconclusive

Results for Cc1sc2nc(SCC(=O)OC(C)C)n(C)c(=O)c2c1C ?
IL1B secr inh: -11; HT1080-NT tox: 15%; DT40 TDP1 no CPT: 23µM*; TDP1 cell CPT: -27%; HT1080 IDH1KD tx: 8%; uPA surface inh: 6%

What do the screens show for `CC1CC(CCC(=O)NC(=S)Nc2ccc(S(N)(=O)=O)cc2)C(=O)O1` (configuration not stated)?
IL1B secr inh: -5; HT1080-NT tox: -3%; DT40 TDP1 no CPT: -2%; TDP1 cell CPT: -4%; HT1080 IDH1KD tx: 19%; uPA surface inh: 2%

Bioassay records deposited in PubChem by National Center for Advancing Translational Sciences (NCATS).
